This note sets out measurements from PubChem BioAssay AID686979 (National Center for Advancing Translational Sciences (NCATS), 2013).

“And” between values parts separate entries of the source, which are not always exact repeats. Equal entries are not always repeated. The campaign covered roughly 420,000 compounds. About 50,000 (12%) were called active. Where a call stands in place of a potency, no number is given. Not shown: some 26% with an inconclusive outcome. Calls follow the shape of the dose curve; as a rule, active = well fitted inhibition curve with a large enough effect; inconclusive = small, poorly fitted or top-dose-only effect; inactive = flat fitted curve, though single readings scatter. The full list was thinned out, with actives kept by preference. More than one record can exist for a structure, and the calls need not agree.
Potency is read from the fitted curve at half-maximal effect.

The nature of this test: qHTS for Inhibitors of human tyrosyl-DNA phosphodiesterase 1 (TDP1): qHTS in cells in presence of CPT. Also: nearly all actives have a fitted effect of over 55% in size. To be noted: chicken DT40 Tdp1-/-;hTDP1 cells + 20 nM CPT, ATP luminescence, 48 h; series mostly up to 46.2 µM. An outline of the steps: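 Chicken DT40 Tdp1-/- cells stably complemented with human TDP1 were seeded at 400 cells/well in medium containing 20 nM camptothecin, exposed to pin-transferred compounds, and grown at 37 °C for at least 48 hr. Viability was read as ATP luminescence.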
(In general: In qHTS, concentration-response curves come from the screen itself.)
For the compound `O=C(Nc1ccccc1)N1CCC(C(=O)N2CCN(Cc3ccccc3)CC2)CC1`, the Potency entry is “inactive”.
The entry for `CCN(CC(=O)N1CCCC1)S(=O)(=O)c1ccc(F)cc1` is “inactive”; for `CCCCC(=O)NC(c1ccc(OC)c(OC)c1)c1ccc2cccnc2c1O` (stereo not given) it is 1.3 µM (active).
In the case of `CC(=O)c1ccc(OC(=O)N2CCOCC2)cc1`, the Potency entry is “inactive”.
The entry for `O=C(Nc1ccccc1)C1CC(=O)n2c(nc3ccccc32)N1` (stereo not given) is “inactive”; for `CN1CCN(c2ccc([N+](=O)[O-])c(Sc3nc4ccccc4[nH]3)c2)CC1` it is “inactive”.
As for `Cc1nc(N)sc1-c1ccccc1`, the Potency result was “inactive”.
For the compound `Cc1ccc2nsnc2c1NC(=O)c1ccccc1[N+](=O)[O-]`, the Potency entry is “inactive”.
The entry for `COc1ccc(-c2cc(-c3ccccc3)nc3c2COc2ccc(Cl)cc2-3)cc1` is “inactive”; for `CCn1c(O)c(N=NC(=O)c2cccc(S(=O)(=O)N3CCCCC3)c2)c2ccccc21` it is 14.6 µM (active); for `COc1ccccc1NC(=O)N(O)C1(C#N)CCCCC1` it is “inactive”.
The entry for `COc1ccc2oc(=O)c(-c3cn4c(n3)sc3cc(OC)ccc34)cc2c1` is “inactive”; for `O=S(=O)(NCCc1ccncc1)c1ccccc1` it is “inactive”.
Then `O=C(N/N=C/c1ccsc1)c1cc(O)cc(O)c1`, with “inactive”; and `Cc1nc2cc(C(F)(F)F)ccc2n1CCNc1nc(-c2cc(Cl)c(N)c(Cl)c2)cs1`, with 23.1 µM (active).
In the case of `CC(=O)c1cc(-c2ccccc2)n(CC(=O)NC2CCCCC2)c1C`, the Potency result was “inactive”.
The entry for `CC1CCN(C(=O)COC(=O)c2cc(=O)[nH]c3ccccc23)CC1` is “inactive”.
The entry for `Cc1cc(C(=O)NC2CC(C)(C)Cc3c2cnn3-c2ccccc2)n[nH]1` (stereo not given) is “inactive”; for `CS(=O)(=O)C1=NN2C(=N)/C(=C\c3ccc(OCCOc4ccccc4)cc3)C(=O)N=C2S1` it is “inactive”.
As for `Cc1cc(O)ccc1-c1cc(C(=O)NCc2cc(C(F)(F)F)cc(C(F)(F)F)c2)[nH]n1`, the Potency is 18.4 µM (active).
Then `Cc1cc2nc(C)n(CCCNC(=O)Nc3ccccc3)c2cc1C`, with “inactive”.
Then `O=C(Cn1ncn2nc(-c3cccs3)cc2c1=O)NCc1cccc(Br)c1`, with “inactive”; and `COc1ccccc1CC(NC(C)=O)C(=O)NC1CCN(C(=O)Nc2ccccc2Cl)CC1` (stereo not given), with “inactive”.
For `CCOc1ccc(C2C3=C(CCCC3=O)N(CC(=O)O)C3=C2C(=O)CCC3)cc1`, the Potency result was “inactive”.
Take `Oc1cccc(C2c3[nH]c4ccccc4c3CCN2Cc2cnn(-c3ccccc3)c2)c1` (stereo not given): the Potency entry was “inactive”.
As to `CC(=O)Cc1nsc(NC(=O)c2csc3c2CCCC3)n1`, the Potency entry is “inactive”.
Then `Cc1ccc(-c2csc(NC(=O)Cc3cccs3)n2)cc1C`, with “inactive”; and `CCOc1ccc(NC(=O)CCC(=O)N/N=C/c2ccc([N+](=O)[O-])s2)cc1`, with 10.3 µM (active).
Then `COc1ccc(CN2CC(C(=O)NCCc3ccc(Cl)cc3)CC2=O)cc1` (stereo not given), with “inactive”; and `N#CCc1ccc(NC(=O)c2ccccc2C(=O)Nc2ccc(CC#N)cc2)cc1`, with “inactive”.
Consider `CN(C)S(=O)(=O)c1ccc(N2CCCC2)c(C(=O)NCc2ccccc2)c1`, for which the Potency entry was “inactive”.
With `CCN(CC)c1ccc(/C=C/c2c(C)cnc3ccc(C)cc23)cc1`, the Potency was 11.2 µM (active).
The figure for `CCC1(CC)Cc2ccccc2-c2nc3ccccc3c(=O)n21` is 18.4 µM (active); for `COc1ccc(C)cc1NC(=O)CSc1nnc2ccc(-c3ccccn3)nn12` it is “inactive”; for `CCC(CC)C(=O)Nc1c2c(nn1-c1ccc(C)cc1)CS(=O)(=O)C2` it is “inactive”.
Then `CCCn1c(SCC(=O)c2ccc3c(c2)OCCO3)nnc1C(C)C`, with 23.1 µM (active); and `CC(C)C(=O)Nc1nnc(SCC(=O)N2C(C)CCCC2C)s1` (stereo not given), with “inactive”; and `O=C(CSc1nc(Nc2ccccc2)nc(N2CCOCC2)n1)Nc1cc(Cl)ccc1O`, with 25.9 µM (active).
For `O=C(/C=C/c1ccc2c(c1)OCO2)NCc1ccc(F)cc1`, the Potency result was “inactive”.
Then `CCN(CC)CCCNC(=O)CCc1ccccc1`, with “inactive”; and `CCOC(=O)C(C(=O)c1ccccc1)C(c1ccccc1)c1nccc2ccccc12` (stereo not given), with 20.6 µM (active); and `CC1(C)CC(=O)c2cnc3nc4ccccc4n3c2C1`, with “inactive”.
Consider `Cc1cc2c(C)nc(N/N=C/c3ccccc3)nc2o1`, for which the Potency entry is “inactive”.
As to `O=C(Nc1ccc([N+](=O)[O-])cc1)OCCc1ccccn1`, the Potency entry was “inactive”.
Then `COc1cc(/C=C/CNC[C@H]2O[C@@H](n3cnc(C(N)=O)n3)[C@H](O)[C@@H]2O)ccc1O`, with “inactive”; and `O=C1/C(=C/c2ccc(F)cc2)SC(=S)N1CCCC(=O)N1CCCCC1CCO` (stereo not given), with 16.4 µM (active).
Regarding `Cc1nn2c(=O)cc(COC(=O)c3ccccc3NC(=O)COc3ccccc3C)nc2s1`, the Potency result was “inactive”.
The figure for `O=C(Nn1cc(C(=O)N2CCN(c3ccccc3F)CC2)c2ccccc2c1=O)c1cnccn1` is 14.6 µM (active).
The entry for `O=CN1CCN(C(=O)c2ccc(Br)o2)CC1` is “inactive”.
`Cc1c(C)n2c(SCC(=O)NC3CCCC3)nnc2[nH]c1=O`: the Potency result is “inactive”.
Then `CCc1ccc(Oc2coc3cc(O)ccc3c2=O)cc1`, with “inactive”.
The entry for `CC(=O)c1cc(CN2CCC(n3nccc3NC(=O)c3ccccc3Cl)CC2)cs1` is “inactive”; for `O=S1(=O)CC(N2CCSCC2)CN1Cc1cn(Cc2cccc(Cl)c2)nn1` (stereo not given) it is “inactive”; for `O=C(CSc1cccc2cccnc12)N/N=C/c1cccnc1` it is 23.1 µM (active).
The figure for `CC(C)N(Cc1nnc(-c2ccc(Cl)cc2)o1)C(=O)C1=COCCO1` is 9.2 µM (active).
Take `C=CCSc1ccc(S(=O)(=O)N2CCN(C)CC2)cn1`: the Potency result is “inactive”.
Then `Cc1cc(C)cc(NC(=O)CCN2C(=O)c3ccccc3C2=O)c1`, with “inactive”.
The entry for `Nc1ccccc1N` is “inactive and 4.86 µM (active)”.
The entry for `COc1ccc(N(CC(=O)N2CCOCC2)S(=O)(=O)c2ccccc2)cc1Cl` is “inactive”; for `NS(=O)(=O)c1ccc(CNC(=S)NC(=O)c2ccco2)cc1` it is “inactive”.
Take `CS(=O)(=O)N1CCCCC1c1cc(C(=O)NCc2ccccc2)no1` (stereo not given): the Potency result was “inactive”.
The entry for `Cc1ccc(S(=O)(=O)N2CC(C)N(S(C)(=O)=O)C2)cc1` (stereo not given) is “inactive”.
In the case of `COc1ccc(NC(=O)CN(C)C(=O)c2cccc(S(=O)(=O)N3CCN(c4ccccc4)CC3)c2)cc1`, the Potency was 18.4 µM (active).
Then `CC(C)n1c(=O)[nH]c2cc(C(=O)Nc3ccccc3)ccc21`, with “inactive”; and `O=C(c1ccncc1)N1CCN(S(=O)(=O)c2cccc([N+](=O)[O-])c2)CC1`, with “inactive”; and `O=c1c(-c2cccs2)nc2cnc(Oc3ccccc3)nc2n1-c1ccccc1`, with “inactive”.
Then `Cc1ccc(NC(=O)c2oc3ccccc3c2NC(=O)Cc2cccs2)cc1`, with “inactive”; and `Cc1ccc(S(=O)(=O)CC(=O)Nc2nnc(C)s2)cc1`, with “inactive”; and `NC(=O)C1CCN(C(=O)CC2C(=O)NCCN2Cc2cccc(Oc3ccccc3)c2)CC1` (stereo not given), with “inactive”.
Regarding `CC(=O)N1CCCc2cc(S(=O)(=O)N3CCCC(C(=O)NCc4ccc(Cl)cc4)C3)ccc21` (stereo not given), the Potency is 18.4 µM (active).
The entry for `COc1ccc(Cl)cc1NC(=O)CN1CCN(C(=O)N2CCOCC2)CC1` is “inactive”; for `COc1ccc(-n2nc3c(c2NC(=O)c2ccc(N4C(=O)CCC4=O)cc2)CSC3)cc1` it is “inactive”.
As for `CC(C)n1c(-c2cccs2)nc2ccccc21`, the Potency result is “inactive”.
Then `O=C(CSc1nnc(SCc2ccc(Cl)cc2)s1)N/N=C/c1ccccc1Cl`, with 18.4 µM (active).
Then `CCN(CCCNC(=O)Cn1ncc2c([nH]c3ccccc32)c1=O)c1cccc(C)c1`, with “inactive”; and `CC(=O)Nc1cccc(NC(=O)CSc2nccn2Cc2ccc3c(c2)OCO3)c1`, with “inactive”; and `CN1OC[C@@H]2CN[C@H](c3ccc(-c4ccccc4)cc3)C[C@@H]21`, with “inactive”.
Then `CCCn1nnnc1NCc1ccc(CC)cc1`, with “inactive”; and `CC(=O)O[C@H]1c2ccccc2-c2ccccc2[C@@H]1OC(C)=O`, with “inactive”; and `Cc1cccc(NC(=O)CSc2nc3c(c(=O)[nH]2)CCCC3)c1C`, with “inactive”.
As to `COc1ccc(Cl)cc1NC(=O)CN(C)CC(=O)Nc1ccc2c(c1)OCO2`, the Potency entry was “inactive”.
As for `CN(C)C(=S)N=c1ssc(=S)n1Cc1ccco1`, the Potency was 1.64 µM (active).
As to `CCN(CC)CCNCC(=O)Nc1ccc(Oc2ccccc2)cc1`, the Potency entry is “inactive”.
In the case of `OC[C@@H]1CN(C2CCCC2)C[C@H](n2cnc3c(NC4CCC4)ncnc32)O1`, the Potency result was “inactive”.
Regarding `CCn1c(SC)nc(O)c(C(c2ccc(OC)c(O)c2)c2c(O)nc(SC)n(CC)c2=O)c1=O`, the Potency result was “inactive”.
Then `CCCc1[nH]nc2c1C(C1CC=CCC1)C(C#N)=C(N)O2` (stereo not given), with 16.4 µM (active); and `Cc1c(Cl)cccc1NC(=S)N(Cc1ccccc1)Cc1cccnc1`, with “inactive”.
The entry for `COC(=O)c1ccc(NC(=O)CSc2nncc3ccc(OC)c(OC)c23)cc1` is “inactive”.
For `O=C(c1cccc(F)c1)N1CCC2(CCCN(Cc3ccncc3)C2)CC1`, the Potency entry is “inactive”.
The entry for `CC/C(Cc1ccccc1)=N/NC(=O)CCn1nnc2ccccc21` is “inactive”; for `O=C(NCc1ccccn1)c1cc(Br)ccc1Cl` it is “inactive”; for `Cc1cc(C)c(C)c(S(=O)(=O)Nc2cccnc2)c1C` it is “inactive”.
In the case of `COc1ccc(-n2cnnc2SCC(=O)Nc2cccc(S(N)(=O)=O)c2)cc1`, the Potency result is “inactive”.
Then `Cc1sc2nc(-c3ccccc3F)oc(=O)c2c1C`, with “inactive”.
For the compound `Cc1ccc(N/C(N)=N/c2nc(C(F)(F)F)cc(C(F)(F)F)n2)cc1`, the Potency result is “inactive”.
Then `Cc1ccc(/C=N/NC(=O)COc2ccccc2-c2ccccc2)cc1`, with 0.164 µM (active); and `O=C(Nc1ccc([N+](=O)[O-])cc1)C1(c2ccccc2)CCOCC1`, with “inactive”; and `COc1ccc(S(=O)(=O)NC(=O)C2(C)CCN2C(=O)COc2ccc(Cl)cc2)cc1` (stereo not given), with “inactive”.
The entry for `CCOC(=O)C1CCN(CC(=O)Nc2ccc(OC)c(S(=O)(=O)N3CCCCC3)c2)CC1` is “inactive”; for `CCCN(CCC)CCCNC(=O)Cn1cc2c(n1)-c1c(oc(C(=O)N3CCCC3)c1C)CC2` it is “inactive”; for `CCCCNC(=O)Nc1c(C)cc(SC#N)cc1C` it is 18.4 µM (active).
The entry for `O=C(NCCCO)C(=O)Nc1c2c(nn1-c1ccc(F)cc1)CSC2` is “inactive”.
Consider `CC(C)(C)c1cc[n+](-c2[nH]c(=O)sc2/C=N/N=C(\[O-])c2ccccc2)cc1`, for which the Potency result was “inactive”.
Then `Cc1ccc(CN(Cc2cccnc2)C(=S)Nc2cc(Cl)ccc2C)cc1`, with 13 µM (active); and `O=C(COc1ccc2ccc(=O)oc2c1)NCC(O)c1ccccc1` (stereo not given), with “inactive”.
